Source: PubChem (National Center for Advancing Translational Sciences (NCATS))
BLM inh: qHTS Assay for Inhibitors of Bloom's syndrome helicase (BLM); RecQ-like DNA helicase BLM (Homo sapiens), P54132; recombinant BLM DNA unwinding, fluorescence dequenching; Potency, µM (top dose mostly 56.1 µM), for the others: at the highest dose activity change, negative = inhibition, most hits filed as inhibitors; 350,000 tested, 0.2% active;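 further: plate controls were vehicle for no effect and no enzyme for full effect; nearly all actives have a fitted effect of over 35% in size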
RECQ1 inh-1: qHTS Assay for Inhibitors of RecQ-Like Dna Helicase 1 (RECQ1). 240,000 tested, 0.54% active. Potency, µM (highest dose often 57.3 µM), inactives show at the top dose activity, negative = inhibition, hits mostly inhibitors. AID 2549, 2010. RECQ1 DNA unwinding, red fluorescence kinetic read. ATP-dependent DNA helicase Q1 (Homo sapiens), P46063;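 further: plate controls were vehicle for no effect and no enzyme for full effect; nearly all actives have a fitted effect of over 30% in size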
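RECQ1T1 50 nM; forked duplex (20 bp + 30-nt ss tails) 200 nM, ATP 2 mM final; pH 8.0, 2 mM MgCl2, 2.5 ug/ml poly(dI-dC); 15 min compound preincubation; discontinuous kinetic read over 2 h at RT.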
WRN helicase inh: qHTS for Inhibitors of WRN Helicase | WRN helicase unwinding, fluorescent forked duplex, kinetic | Potency, µM (highest dose often 114 µM), without a hit: at the highest dose activity change, negative = inhibition, most hits filed as inhibitors | 360,000 tested, 0.46% active | Bifunctional 3'-5' exonuclease/ATP-dependent helicase WRN (Homo sapiens), Q14191; further: nearly all actives have a fitted effect of over 55% in size
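Kinetic red-fluorescence monitoring (525/598 nm) tracks WRN helicase activity after 100 nM fluorophore-quencher forked duplex and 2 mM ATP are added to 20 nM enzyme pretreated 15 min at room temperature with compound.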
FEN1 inhibitor: qHTS Assay for the Inhibitors of Human Flap endonuclease 1 (FEN1) | 390,000 tested, 0.35% active | Potency, µM (top dose mostly 114 µM), inactives show at the top dose activity change, negative = inhibition, actives largely listed as inhibitors | Recombinant FEN1 flap cleavage, fluorescence, 15 min | P39748; further: nearly all actives have a fitted effect of over 65% in size
Target sequence (P39748 whole entry, looked up): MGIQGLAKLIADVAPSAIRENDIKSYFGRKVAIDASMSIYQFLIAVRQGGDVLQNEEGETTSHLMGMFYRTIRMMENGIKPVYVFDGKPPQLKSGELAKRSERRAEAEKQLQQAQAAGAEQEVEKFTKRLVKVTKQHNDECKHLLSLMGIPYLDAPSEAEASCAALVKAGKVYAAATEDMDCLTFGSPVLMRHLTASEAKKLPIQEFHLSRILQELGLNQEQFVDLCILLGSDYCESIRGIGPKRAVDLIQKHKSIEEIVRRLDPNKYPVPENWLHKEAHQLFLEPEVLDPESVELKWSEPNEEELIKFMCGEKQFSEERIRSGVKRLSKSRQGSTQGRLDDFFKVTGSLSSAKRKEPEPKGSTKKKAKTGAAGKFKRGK
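With each library titrated from low to high concentration, compounds met 10 nM FEN1 for 15 min at room temperature before 50 nM substrate was added; readings at 0 and 15 min fed four-parameter Hill curve fits.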
L3MBTL1 block: qHTS Assay for the Inhibitors of L3MBTL1; 230,000 tested, 0.66% active; Lethal(3)malignant brain tumor-like protein 1 (Homo sapiens), Q9Y468; Potency, µM (top dose mostly 57.1 µM), for inactives: at the highest dose activity, negative = inhibition, usual class: inhibitors; AlphaScreen L3MBTL1–H3K9me1 peptide binding; further: nearly all actives have a fitted effect of over 60% in size
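Displacement of a biotinylated histone H3(1-15) peptide monomethylated at Lys9 (75 nM) from L3MBTL1 (50 nM) was measured by AlphaScreen after a 30 min room-temperature compound incubation; cefsulodin titration served as intraplate control.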
RECQ1 conf: Confirmation qHTS Assay for Inhibitors of RecQ-Like Dna Helicase 1 (RECQ1) | shares compounds with RECQ1 inh-1 | RECQ1 helicase DNA unwinding, fluorescence | Potency, µM (top dose mostly 229 µM), for the others: top-dose activity change, negative = inhibition, actives largely listed as inhibitors | 610 tested, 28% active; further: nearly all actives have a fitted effect of over 45% in size
RECQ1 ADP FP: Counterscreen for RECQ1 Inhibitors: ADP Fluorescence Polarization Displacement Assay. Potency, µM (series often up to 228 µM), for the others: at the highest dose activity change, negative = inhibition, hits mostly inhibitors. shares compounds with RECQ1 inh-1. ADP fluorescence polarization displacement counterscreen. 530 tested, 27% active; further: nearly all actives have a fitted effect of over 45% in size
RECQ1 inh-2: Confirmation qHTS Assay for Inhibitors of RecQ-Like Dna Helicase 1 (RECQ1) - Round 2 Cherry Picks; shares compounds with RECQ1 inh-1; recombinant RECQ1 DNA unwinding, red fluorescence; Potency, µM (titrated, usually from 119 µM), without a hit: top-dose activity, negative = inhibition, actives largely listed as inhibitors; 1,100 tested, 15% active; AID 504841, 2011; further: nearly all actives have a fitted effect of over 50% in size
* hit, by the source's call; ! = not active in a repeat; [ ] = dose if it differs, or a comment. This is a sample that favours compounds with a hit; in the whole collection about 0.99% have one here. The call rests on the fitted dose curve; in most records, active means well fitted curve in the direction sought with a large enough effect; inconclusive means small, poorly fitted or top-dose-only effect, or another doubt; inactive means no such curve, though single readings can be large; an effect the other way counts as inactive or inconclusive. Unless noted, on the % scale 0 is the no-effect control and ±100 the full control effect; potency means the concentration at half of the fitted maximal effect.

How did COc1ccc(-c2nn(-c3ccccc3)cc2/C=C/C(=O)O)cc1[N+](=O)[O-] do in these assays?
BLM inh: 10%; RECQ1 inh-1: inconclusive; WRN helicase inh: -10%; FEN1 inhibitor: 8%; L3MBTL1 block: inconclusive; RECQ1 inh-2: -5%

How did COCCCNC(=O)c1ccc2c3c(onc13)-c1ccccc1C2=O do in these assays?
BLM inh: -7%; RECQ1 inh-1: 13µM*; WRN helicase inh: 22µM*; FEN1 inhibitor: 45µM*; L3MBTL1 block: -25%; RECQ1 inh-2: 50µM*

What do the screens show for `CCOC(=O)c1cc(CC)sc1NC(=O)c1cc([N+](=O)[O-])ccc1N1CCOCC1`?
BLM inh: -1%; RECQ1 inh-1: -6%; WRN helicase inh: 0%; FEN1 inhibitor: 2%; L3MBTL1 block: -10%

How did O=C(COC(=O)c1ccc(NS(=O)(=O)c2cccs2)cc1)NCc1ccco1 do in these assays?
BLM inh: 14µM*; RECQ1 inh-1: 14µM*; WRN helicase inh: 45µM*; FEN1 inhibitor: 45µM*; RECQ1 conf: 32µM*; RECQ1 ADP FP: 40µM*; RECQ1 inh-2: inconclusive

How did COc1ccc(N=C2NC(=O)/C(=C\c3ccco3)S2)cc1 do in these assays?
BLM inh: inconclusive; RECQ1 inh-1: 16µM*; WRN helicase inh: inconclusive; FEN1 inhibitor: -16%; RECQ1 conf: inconclusive; RECQ1 ADP FP: -13%[91.9 µM]; RECQ1 inh-2: inconclusive

What do the screens show for `Cc1c(Cc2ccccc2)c(=O)oc2cc(O)ccc12`?
BLM inh: -8%; RECQ1 inh-1: 0%; WRN helicase inh: -8%; FEN1 inhibitor: -8%; L3MBTL1 block: 7%

What do the screens show for `COc1ccc(/C=C2\SC(=O)N(CC(=O)NNC(=O)c3ccccc3O)C2=O)cc1`?
BLM inh: -3%; RECQ1 inh-1: 2.8µM*; WRN helicase inh: -3%; FEN1 inhibitor: 9%; L3MBTL1 block: -5%; RECQ1 inh-2: inconclusive

Results for CCCN1C(=O)/C(=C/c2ccco2)SC1=Nc1ccc(OC)cc1 ?
BLM inh: -21%; RECQ1 inh-1: 25µM*; WRN helicase inh: -3%; FEN1 inhibitor: 2%; L3MBTL1 block: inconclusive; RECQ1 inh-2: -9%

How did COc1ccc(Nc2ccccc2N)cc1 do in these assays?
BLM inh: -24%; RECQ1 inh-1: 22µM*; WRN helicase inh: inconclusive; FEN1 inhibitor: 1%; L3MBTL1 block: -7%; RECQ1 inh-2: 45µM*

Results for CCn1c(SCC(=O)c2ccc(O)c(O)c2)nnc1-c1ccc(C)cc1 ?
BLM inh: -4%; RECQ1 inh-1: 10µM*; WRN helicase inh: 13µM*; FEN1 inhibitor: -5%; L3MBTL1 block: inconclusive; RECQ1 conf: inconclusive; RECQ1 ADP FP: -14%[91.9 µM]; RECQ1 inh-2: inconclusive

What do the screens show for `COc1ccc(-c2nn(-c3ccccc3)cc2/C=N/Nc2ccccn2)cc1`?
BLM inh: -4%; RECQ1 inh-1: inactive; L3MBTL1 block: inconclusive

How did O=C(Cc1cccs1)NC1C(=O)N2C(C(=O)[O-])=C(C[n+]3ccccc3)CSC12 (centres undefined) do in these assays?
BLM inh: -22%; RECQ1 inh-1: inconclusive; RECQ1 conf: inconclusive; RECQ1 ADP FP: 6.3µM*

What do the screens show for `Cc1ccc(SCCc2cc[n+](CC(=O)c3ccccc3)cc2)cc1`?
BLM inh: -6%; RECQ1 inh-1: -11%; WRN helicase inh: -25%; FEN1 inhibitor: -6%; L3MBTL1 block: 5%

How did COc1ccccc1C(=O)Nc1ccc(-c2nnc(SCC(=O)O)n2C)cc1 do in these assays?
BLM inh: -4%; RECQ1 inh-1: inactive; WRN helicase inh: -19%; FEN1 inhibitor: -1%; RECQ1 conf: 17%; RECQ1 ADP FP: -11%

How did CC(=O)N(c1ccccc1C)C1CCCC1 do in these assays?
BLM inh: 1%; RECQ1 inh-1: -1%; WRN helicase inh: -15%[57.1 µM]; FEN1 inhibitor: 2%; L3MBTL1 block: 8%

How did CC(C)n1c(=S)[nH]c2scc(-c3cccs3)c2c1=O do in these assays?
BLM inh: 7%; RECQ1 inh-1: 28µM*; WRN helicase inh: -33%; FEN1 inhibitor: -7%; L3MBTL1 block: -1%; RECQ1 inh-2: inconclusive

How did CC(=O)n1cc([C@H]2C=C(C(=O)Nc3ccccc3)O[C@@H](OCc3ccc(CO)cc3)C2)c2ccccc21 do in these assays?
BLM inh: -8%; RECQ1 inh-1: 0.35µM*; WRN helicase inh: 1%; FEN1 inhibitor: -1%; L3MBTL1 block: -6%; RECQ1 conf: 3%[114 µM]; RECQ1 ADP FP: 4%[91.9 µM]

How did Cc1ccc(C2C(C#N)=C(N)Oc3c2oc(CO)cc3=O)o1 (centres undefined) do in these assays?
BLM inh: -1%; RECQ1 inh-1: 40µM*; WRN helicase inh: -1%; FEN1 inhibitor: 3%; L3MBTL1 block: inconclusive; RECQ1 inh-2: 8%

What do the screens show for `CCC/C(=N/NC(=O)c1ccc2c(c1)OCO2)c1cccs1`?
BLM inh: -1%; RECQ1 inh-1: 6%; WRN helicase inh: -26%; FEN1 inhibitor: -1%; L3MBTL1 block: -5%

What do the screens show for `CNS(=O)(=O)c1ccc2nc(NC(=O)/C=C/c3ccco3)sc2c1`?
BLM inh: -4%; RECQ1 inh-1: inconclusive; WRN helicase inh: -9%; FEN1 inhibitor: -24%; RECQ1 inh-2: -21%

What do the screens show for `CCCN(CCC)CCOc1cc(C)ccc1C(C)C`?
BLM inh: 2%; RECQ1 inh-1: -3%; WRN helicase inh: -29%; FEN1 inhibitor: -2%; L3MBTL1 block: -5%
